In PubChem BioAssay AID652181 (The Scripps Research Institute Molecular Screening Center, 2013):

What follows are molecules tested on Hsp90 CT (assay: direct binding to Hsp90 C-terminal domain – biophysical, surface plasmon resonance, orthogonal assay for selective HSP90 inhibitor project, late-stage follow-up (AID 652181)). Conditions: Surface plasmon resonance binding to HSP90 domains, at 200 µM, stronger effect = higher value.

Compound	binding
CCOC(=O)c1csc(NC(=O)c2cc3ccccc3o2)n1	6.43
Cc1c(-c2nc(-c3ccc(C(C)(C)C)cc3)no2)n(C)oc1=O	4.46
CCc1ccc(OCc2ccc(C(=O)OC)o2)cc1	6.78
Cc1cc(NO)nc(-c2ccc(Br)cc2)n1	0.77
Cc1c(-c2nc(-c3ccc(C(F)(F)F)cc3)no2)n(C)oc1=O	7.47
CC(=O)Nc1ccccc1OCC(=O)c1cc(C)n(Cc2cccs2)c1C	10.6
COC(=O)c1ccccc1OCCCOc1ccc(C)cc1OC	10.2
CCOC(=O)C1=C(c2ccc(OC)cc2)C(=O)c2ccccc2C1=O	11.2
COc1cc(/C=N/Nc2ccc(Cl)c(C(=O)O)c2)ccc1OC(=O)c1ccc(F)cc1	-4.19
COc1ccccc1NC(=O)c1coc(=O)c(Br)c1	11.7
